Source: PubChem BioAssay AID1159580 (chemical genetic matrix, 2015)
Values joined by “and” are separate entries in the source; they are usually repeats but may differ in a detail not shown here. Identical values can stand only once. The whole screen tested about 5,500 compounds, of which about 2,000 (36%) were called active. Another 18% or so got no clear call; they are omitted. No stated cut-off is given here; in the data, active means normalized growth mostly below about 0.91 (no sharp cut-off); inconclusive means no clear call, values can overlap the other calls; inactive means mostly above about 0.92. Some of the results follow.

Test: chemical genetic growth profiling, strain panel (AID 1159580);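 further: tested at 20 µM; growth read once vehicle control cultures reached saturation at 30 °C; 1 = growth at the plate median or of vehicle wells; lower values mean less growth of the strain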
Conditions: S. cerevisiae deletion strains, growth OD

Measured: normalized growth

CC(=O)OCC(=O)[C@@]1(O)[C@H](C)CC2C3CCC4=CC(=O)C=C[C@]4(C)[C@@]3(F)[C@@H](O)C[C@@]21C (some centres undefined)
inactive: locus YAL013W, strain DEP1, hits give low values 1.01 | locus YAL021C, strain ccr4, hits give low values 0.959 | locus YAL026C, strain drs2, hits give low values 1 | locus YAL030W, strain snc1, hits give low values 0.969 | locus YBL061C, strain skt5, hits give low values 0.985 | locus YBR009C, strain hhf1, hits give low values 0.983 | locus YBR021W, strain FUR4, hits give low values 0.995 | locus YBR023C, strain chs3, hits give low values 0.978 | locus YBR171W, strain sec66, hits give low values 0.957 | locus YBR229C, strain ROT2, hits give low values 1.01 | locus YBR231C, strain swc5, hits give low values 0.962 | locus YBR279W, strain paf1, hits give low values 0.991 | locus YCL011C, strain gbp2, hits give low values 0.988 | locus YCL016C, strain dcc1, hits give low values 1.01 | locus YCL029C, strain bik1, hits give low values 1 | locus YCL061C, strain MRC1, hits give low values 0.98 | locus YCL069W, strain vba3, hits give low values 0.987 | locus YCR088W, strain abp1, hits give low values 0.984 | locus YDL005C, strain med2, hits give low values 0.964 | locus YDL035C, strain GPR1, hits give low values 1.03 | locus YDL040C, strain nat1, hits give low values 0.961 | locus YDL074C, strain BRE1, hits give low values 1.01 | locus YDL101C, strain DUN1, hits give low values 0.999 | locus YDL134C, strain PPH21, hits give low values 1.02 | locus YDL185W, strain tfp1, hits give low values 1.01 | locus YDL192W, strain arf1, hits give low values 0.998 | locus YDR001C, strain nth1, hits give low values 0.951 | locus YDR069C, strain doa4, hits give low values 0.948 | locus YDR101C, strain arx1, hits give low values 1.02 | locus YDR137W, strain rgp1, hits give low values 0.997 | locus YDR150W, strain NUM1, hits give low values 1.01 | locus YDR159W, strain sac3, hits give low values 0.962 | locus YDR162C, strain NBP2, hits give low values 1.02 | locus YDR195W, strain ref2 0.933 | locus YDR297W, strain sur2, hits give low values 0.988 | locus YDR318W, strain mcm21, hits give low values 0.999 | locus YDR334W, strain swr1, hits give low values 0.948 | locus YDR335W, strain msn5, hits give low values 0.966 | locus YDR388W, hits give low values 0.997 | locus YDR392W, strain spt3, hits give low values 1.07 | locus YDR502C, strain sam2, hits give low values 0.998 | locus YEL003W, strain gim4, hits give low values 0.981 | locus YEL037C, strain rad23, hits give low values 0.98 | locus YEL061C, strain CIN8 (second series), hits give low values 0.975 | locus YEL061C, strain CIN8, hits give low values 1.01 | locus YER015W, strain faa2, hits give low values 0.985 | locus YER016W, strain bim1, hits give low values 1.04 | locus YER110C, hits give low values 0.995 | locus YER111C, strain swi4, hits give low values 0.986 | locus YER155C, strain BEM2 (second series), hits give low values 0.967 | locus YER155C, strain BEM2, hits give low values 0.999 | locus YER167W, strain BCK2, hits give low values 1.01 | locus YFR010W, strain ubp6, hits give low values 0.958 | locus YGL078C, strain dbp3, hits give low values 0.997 | locus YGL086W, strain mad1, hits give low values 1 | locus YGL167C, strain pmr1, hits give low values 0.954 | locus YGL173C, strain kem1, hits give low values 0.961 | locus YGL227W, strain vid30, hits give low values 0.974 | locus YGL240W, strain doc1, hits give low values 0.949 | locus YGL248W, strain PDE1, hits give low values 1 | locus YGL253W, strain hxk2, hits give low values 0.984 | locus YGR078C, strain PAC10, hits give low values 1.01 | locus YGR135W, strain pre9, hits give low values 0.993 | locus YGR252W, strain gcn5, hits give low values 0.955 | locus YHR013C, strain ard1, hits give low values 0.998 | locus YHR027C, strain rpn1, hits give low values 0.982 | locus YHR030C, strain SLT2, hits give low values 1.01 | locus YHR079C, strain IRE1 (second series), hits give low values 0.996 | locus YHR079C, strain IRE1, hits give low values 1.01 | locus YHR094C, strain hxt1, hits give low values 0.995 | locus YHR129C, strain ARP1, hits give low values 1.01 | locus YHR142W, strain chs7, hits give low values 0.961 | locus YHR200W, strain rpn10, hits give low values 0.995 | locus YIL066C, strain RNR3, hits give low values 1.02 | locus YIL073C, strain SPO22, hits give low values 0.99 | locus YIL125W, strain kgd1, hits give low values 0.997 | locus YIR030C, strain dcg1, hits give low values 1 | locus YJL092W, strain hpr5, hits give low values 0.977 | locus YJL095W, strain BCK1 (second series), hits give low values 0.968 | locus YJL095W, strain BCK1, hits give low values 1.02 and 1.01 | locus YJL115W, strain asf1, hits give low values 0.951 | locus YJL129C, strain trk1, hits give low values 0.956 | locus YJL134W, strain LCB3, hits give low values 1.01 | locus YJL154C, strain vps35, hits give low values 0.964 | locus YJL164C, strain tpk1, hits give low values 1 | locus YJL166W, strain qcr8, hits give low values 0.915 | locus YJL168C, strain set2, hits give low values 1.01 | locus YJL187C, strain SWE1 (second series), hits give low values 1.01 | locus YJR043C, strain POL32, hits give low values 1 | locus YJR066W, strain TOR1, hits give low values 0.988 | locus YKL009W, strain mrt4, hits give low values 1 | locus YKL068W, hits give low values 0.998 | locus YKL085W, strain MDH1 (second series), hits give low values 1.03 | locus YKL085W, strain MDH1, hits give low values 1.03 | locus YKL160W, strain elf1, hits give low values 0.971 | locus YKL190W, strain CNB1, hits give low values 1.01 | locus YKR001C, strain vps1, hits give low values 0.988 | locus YKR026C, strain gcn3, hits give low values 0.964 | locus YKR091W, strain srl3, hits give low values 0.97 | locus YLL001W, strain dnm1, hits give low values 0.926 | locus YLL026W, hits give low values 0.991 | locus YLL041C, strain sdh2, hits give low values 0.955 | locus YLR027C, strain aat2, hits give low values 0.979 | locus YLR039C, strain RIC1, hits give low values 1.02 | locus YLR058C, strain SHM2, hits give low values 1.01 | locus YLR102C, strain apc9, hits give low values 0.993 | locus YLR113W, strain HOG1, hits give low values 1.02 | locus YLR221C, strain rsa3, hits give low values 1.02 | locus YLR258W, strain gsy2, hits give low values 0.992 | locus YLR262C, strain YPT6 (second series), hits give low values 0.92 | locus YLR262C, strain YPT6, hits give low values 1.02 | locus YLR268W, strain sec22, hits give low values 1.01 | locus YLR320W, strain mms22, hits give low values 1.02 | locus YLR330W, strain CHS5, hits give low values 1.01 | locus YLR342W, strain FKS1 (second series), hits give low values 1.04 | locus YLR342W, strain FKS1, hits give low values 0.969 | locus YLR357W, strain rsc2, hits give low values 0.982 | locus YLR370C, strain arc18, hits give low values 0.98 | locus YLR371W, strain rom2, hits give low values 0.997 | locus YLR384C, strain iki3, hits give low values 0.965 | locus YLR418C, strain cdc73, hits give low values 0.954 | locus YML016C, strain PPZ1, hits give low values 1.01 | locus YML032C, strain rad52, hits give low values 0.997 | locus YML120C, strain ndi1, hits give low values 0.973 | locus YML124C, strain tub3, hits give low values 1.03 | locus YMR058W, strain fet3, hits give low values 0.97 | locus YMR078C, strain ctf18, hits give low values 0.998 | locus YMR125W, strain sto1, hits give low values 0.963 | locus YMR129W, hits give low values 0.988 | locus YMR205C, strain PFK2, hits give low values 0.958 | locus YMR223W, strain ubp8, hits give low values 0.999 | locus YMR231W, strain pep5, hits give low values 0.965 | locus YMR307W, strain GAS1, hits give low values 0.959 | locus YNL067W, strain RPL9B, hits give low values 1.01 | locus YNL071W, strain lat1, hits give low values 0.992 | locus YNL183C, strain NPR1, hits give low values 0.974 | locus YNL209W, strain ssb2, hits give low values 0.993 | locus YNL233W, strain BNI4, hits give low values 1.01 | locus YNL248C, strain rpa49, hits give low values 1.01 | locus YNL250W, strain rad50, hits give low values 0.975 | locus YNL271C, strain bni1, hits give low values 1 | locus YNL298W, strain CLA4, hits give low values 0.989 | locus YNL307C, strain MCK1, hits give low values 0.998 | locus YNL322C, strain KRE1 (second series), hits give low values 0.961 | locus YNL322C, strain KRE1, hits give low values 0.995 | locus YNR049C, strain mso1, hits give low values 0.982 | locus YNR052C, strain pop2, hits give low values 1.01 | locus YOL012C, strain htz1 0.869 | locus YOL147C, strain pex11, hits give low values 0.999 | locus YOR001W, strain rrp6, hits give low values 0.963 | locus YOR061W, strain CKA2, hits give low values 1.02 | locus YOR069W, strain VPS5, hits give low values 1.01 | locus YOR070C, strain gyp1, hits give low values 0.99 | locus YOR080W, strain dia2, hits give low values 0.946 | locus YOR083W, strain WHI5, hits give low values 0.978 | locus YOR106W, strain vam3, hits give low values 0.927 | locus YOR136W, strain idh2, hits give low values 0.994 | locus YOR144C, strain elg1, hits give low values 0.999 | locus YOR184W, strain ser1, hits give low values 1.01 | locus YOR231W, strain MKK1, hits give low values 1.03 | locus YOR265W, strain rbl2, hits give low values 0.982 | locus YOR270C, strain vph1, hits give low values 0.95 | locus YOR290C, strain snf2, hits give low values 1 | locus YOR316C, strain cot1, hits give low values 1 | locus YPL051W, strain arl3, hits give low values 1.01 | locus YPL078C, strain atp4, hits give low values 0.934 | locus YPL106C, strain sse1, hits give low values 0.969 | locus YPL240C, strain hsp82, hits give low values 0.969 | locus YPL256C, strain CLN2, hits give low values 1.03 | locus YPR119W, strain clb2, hits give low values 0.997 | locus YPR141C, strain kar3, hits give low values 0.99 | locus YPR163C, strain tif3, hits give low values 0.996 | locus YPR167C, strain met16, hits give low values 1 | strain wtn01, hits give low values 0.997
